HP1b chromo inh – HP1-beta chromodomain-methylated histone interaction inhibition; P83916; AlphaScreen HP1-beta / biotin-H3K9me3 peptide binding; Potency, µM (titrated, usually from 114 µM), for the others: at the highest dose activity change, negative = inhibition, hits mostly inhibitors; 0.56% of 390,000 active; AID 540317; note: nearly all actives have a fitted effect of over 70% in size
Target sequence (P83916 whole entry, looked up): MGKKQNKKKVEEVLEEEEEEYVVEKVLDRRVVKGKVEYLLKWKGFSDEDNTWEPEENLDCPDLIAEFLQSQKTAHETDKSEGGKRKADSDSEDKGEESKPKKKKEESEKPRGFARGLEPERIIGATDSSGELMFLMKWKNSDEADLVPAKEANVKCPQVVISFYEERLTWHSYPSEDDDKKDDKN
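HP1-beta protein (50 nM final) preincubated 30 min at room temperature with biotinylated H3(1-18)K9me3 peptide (50 nM) in PBS pH 7.4, 0.01% Tween-20, then compound added for 30 min. AlphaScreen streptavidin donor/nickel chelate acceptor beads (10 ug/mL final), 30 min dark, luminescence read.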
PLK1 PBD inh – inhibitors of human PLK1 polo-box domain binding | Plk1 PBD binding of FITC phosphopeptide, fluorescence polarization | Potency, µM, without a hit: max response, negative = inhibition, usual class: inhibitors | 2.8% of 360,000 active; note: series mostly up to about 57 µM; % is set by controls: 0 for no effect and ±100 for the full control effect; nearly all actives have a fitted effect of over 65% in size
ALOX12 inh – blocks human arachidonate 12S-lipoxygenase. P18054. AID 1671190. 1.1% of 580,000 active. Potency, µM (top dose mostly 108 µM), for the others: top-dose activity change, negative = inhibition, most hits filed as inhibitors. purified 12hLO, xylenol orange hydroperoxide absorbance; note: % is set by controls: 0 for no effect and ±100 for the full control effect
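Hydroperoxide product was detected by ferrous iron/xylenol orange as the 573 to 405 nm absorbance ratio. Arachidonic acid at 40 uM (final) was turned over for 30 min at room temperature by 150 nM human 12hLO, pH 7.0 Hepes buffer, after 15 min compound preincubation.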
JMJD2A Tudor inh – blocks the human JMJD2A Tudor domain; O75164; AlphaScreen JMJD2A-Tudor / H3K4me3 peptide binding; Potency, µM (highest dose often 114 µM), inactives show at the highest dose activity change, negative = inhibition, usual class: inhibitors; 4.4% of 390,000 active; AID 504339; note: % is set by controls: 0 for no effect and ±100 for the full control effect; nearly all actives have a fitted effect of over 50% in size
G9a block – blocks human histone lysine methyltransferase G9a | Q96KQ7 | G9a H3K9 monomethylation, AlphaScreen, 2 h | Potency, µM (titrated, usually from 102 µM), for the others: at the highest dose activity, negative = inhibition, usual class: inhibitors | 8.8% of 350,000 active | AID 504332; note: % is set by controls: 0 for no effect and ±100 for the full control effect; nearly all actives have a fitted effect of over 75% in size
Target sequence (Q96KQ7 913-1193 limits assumed): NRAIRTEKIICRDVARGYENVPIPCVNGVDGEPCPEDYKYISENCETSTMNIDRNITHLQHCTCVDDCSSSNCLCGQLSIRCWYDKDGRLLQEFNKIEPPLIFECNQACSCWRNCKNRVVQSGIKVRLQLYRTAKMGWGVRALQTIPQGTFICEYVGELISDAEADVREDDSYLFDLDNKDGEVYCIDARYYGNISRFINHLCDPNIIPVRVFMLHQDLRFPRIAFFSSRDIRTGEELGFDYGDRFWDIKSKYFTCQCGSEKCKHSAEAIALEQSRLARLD
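Enzyme 20 nM + cpd, 15 min RT; add b-H3K9 pep 500 nM / SAM 20 uM; 2 h RT; anti-H3K9me1 Ab 0.5 ug/mL + SA donor / anti-rabbit acceptor beads 20 ug/mL each, 10 min; AlphaScreen read.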
BAZ2B block – inhibitors of human BAZ2B bromodomain. AlphaScreen BAZ2B-H3K14Ac peptide displacement. Potency, µM (top dose mostly 114 µM), inactives show at the top dose activity change, negative = inhibition, actives largely listed as inhibitors. 4.4% of 360,000 active. AID 504333; note: % is set by controls: 0 for no effect and ±100 for the full control effect; nearly all actives have a fitted effect of over 60% in size
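Complex of BAZ2B and biotin-H3K14Ac (50 nM apiece) forms over 30 min at RT, then faces library compounds up to 110 uM for another 30 min; AlphaScreen beads added, 20 min dark incubation, luminescence read.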
Numbers without * were called inactive; i = inactive; ? = inconclusive; . = no result shown; [ ] = remark or other dose. Shown are actives, neighbours in structure and some others; about 9% of the full set was active somewhere. Calls come from the whole dose curve; as a rule, active = well fitted curve in the direction sought with a large enough effect; inconclusive = small, poorly fitted or top-dose-only effect, or another doubt; inactive = no such curve, though single readings can be large; an effect the other way counts as inactive or inconclusive. Potency is the fitted concentration of half-maximal effect.

SMILES	HP1b chromo inh	PLK1 PBD inh	ALOX12 inh	JMJD2A Tudor inh	G9a block	BAZ2B block
CCCNC(=O)c1ccccc1C(=O)NC1(C(=O)NCCC)CCCC1	33%	4%	-1%	-3%	53%[0.501 µM]	2%
C/C(CC(C)(C)C1CCCCC1)=N\NC(N)=S	-14%	-12%	?	-27%	?	-37%
CC1(C)CC(=O)C(C=NCCN2CCN(C3CC(=O)N(c4cccc(Br)c4)C3=O)CC2)=C(O)C1 (configuration not stated)	32%	0%	3%	-19%	71µM*	-15%
CCOCCSc1c(C)cnc2c1c(=O)n(C)c(=O)n2C	13%	.	-14%	-15%	13µM*	-3%
CCOC(=O)C1=C(C)N(CCCCCC(=O)O)C(=O)NC1c1ccc(Br)cc1 (configuration not stated)	21%	0%	-16%	?	50µM*	-7%
CCOc1cccc(C=Nc2cc(C)cc(C)c2O)c1O	-22%	24µM*	?	18µM*	?	?
COc1cccc(C(=O)NC2CCN(CC(=O)Nc3c(C)cc(C)cc3C)CC2)c1	.	.	.	.	-41%	-2%
CCCC[C@@H]1C=C(C(=O)O)[C@H](c2ccc(C)cc2)N1S(=O)(=O)c1ccc(C)cc1	16%	-14%	0%	-12%	.	.
Cc1c(Cl)cccc1NC(=O)CCN1CCOCC1	32%	0%	11%	-3%	40µM*	4%
COc1ccc(CCNC(=O)CCCc2nnc3n(C)c(=O)c4sccc4n23)cc1OC	25%	-2%	?	-4%	22µM*	?
Nc1nc2c(F)cccc2s1	25%	2%	-2%	-7%	1%	0%
COc1ccccc1OCCOCCN1CCCC1	?	3%	?	50µM*	25µM*	-26%
c1ccc2c(c1)nnn2Cc1nnc2sc(-c3ccc4c(c3)OCCO4)nn12	-36%	11µM*	?	-29%	?	-1%
CN(C)c1ccc(CCc2ccc(N)cc2)cc1	50µM*	4%	90%	56µM*	.	.
COc1cccc(C2NC(CC(C)C)(C(=O)O)C3C(=O)N(Cc4ccccc4)C(=O)C23)c1O (configuration not stated)	41%	-1%	13%	-7%	-3%[59 µM]	2%
CCOC(=O)CSC1=Nc2ccccc2C2=NC(CC(=O)NCc3ccccc3)C(=O)N12 (configuration not stated)	27%	-3%	10µM*	-6%	6%[59 µM]	-6%
CC(C)c1ccc2c(c1)C1(NN=C(c3ccccc3)S1)C(=O)N2 (configuration not stated)	?	?	?	71µM*	18µM*	10µM*
CN(C)/C=C1\C(=O)Nc2ccccc21	28%	-2%	3%	-8%	?	7%
CN(C)c1ccc(NS(=O)(=O)c2ccc(-c3csnn3)cc2)cc1	?	-12%	?	50µM*	40µM*	56µM*
COCCCN1C(=O)c2[nH]nc(-c3cc(C)cc(C)c3O)c2C1c1ccc(O)c(OC)c1 (configuration not stated)	-4%	-8%	-18%	-35%	45µM*	-10%
Cc1cc(O)c2c(C)c(CC(=O)NCCc3cccc(F)c3)c(=O)oc2c1	.	.	28µM*	.	.	.
COc1cc(OC)cc(C2=Cc3ccccc3C(CC(C)=O)N2c2ccc(-c3cccs3)cc2)c1 (configuration not stated)	.	1%	?	.	.	.
C=C(C)[C@@H]1CCC2(C(=O)OC)CC[C@]3(C)C(CCC4[C@@]5(C)C/C(=C\c6ccccc6)C(=O)C(C)(C)C5CC[C@]43C)C12 (some centres not stated)	.	.	-1%	.	.	.
COc1ccc(-c2ccnc3cc(C(=O)O)nn23)cc1	14%	8%	-2%	-5%	-18%	?
CC(Oc1ccccc1F)C(=O)NNC(=O)CCS(=O)(=O)c1ccccc1Cl (configuration not stated)	18%	-2%	?	-8%	-4%	-4%
SMILES	HP1b chromo inh	PLK1 PBD inh	ALOX12 inh	JMJD2A Tudor inh	G9a block	BAZ2B block
CCC1CCCCN1C(=O)CSc1nnc2nc(C)cc(C)n12 (configuration not stated)	27%	-6%	-22%	-23%	?	-12%
COc1cc(OC)c(NC(=O)C2CC(=O)N(c3ccc4c(c3)OCCO4)C2)cc1Cl (configuration not stated)	-8%	-6%	-18%	-24%	45µM*	4%
Cc1nc2ncnn2c(C)c1CCC(=O)NCCc1ccccc1	-10%	24µM*	-28%	-13%[57.1 µM]	15%[59 µM]	1%
O=C(COc1ccc(Cl)cc1Cl)NNC(=S)NC(=O)c1ccco1	?	?	?	?	7.9µM*	-2%
CC(C)CC(=O)Nc1nc2nc(-c3ccccc3)cc(=O)n2[nH]1	26%	.	0%	?	?	50µM*
CCc1ccc(C(=O)NNc2ccc(Cl)cc2)cc1	78%	-5%	-7%	-26%	10µM*	?
O=C(Cc1cccs1)N(c1ccc(F)cc1)C1(C(=O)NC2CCCCC2)CCCC1	47%	-6%	-19%	1%	55%[59 µM]	-5%
CCCCNC(=O)c1cccc2c1CCN2C(=O)Nc1ccc(C)cc1	.	.	18%	.	.	.
CCCCSC1=C(C#N)C(c2ccccc2C)CC(=O)N1 (configuration not stated)	55%	4%	0%	-13%	7%	8%
c1cc(CNc2ccc(N3CCOCC3)cc2)ccn1	-15%	-10%	0%	-34%	40µM*	?
O=C(c1cccc(NS(=O)(=O)c2ccccc2)c1)N1CCCC1	23%	-2%	i	-9%	?	-16%
O=C(O)c1ccccc1-c1nc2cc(Cl)ccc2c(=O)n1O	4%	-12%	-10%	-10%	2%	79µM*
Cc1ccccc1NC(=S)N(CCc1c(C)[nH]c2ccc(F)cc12)Cc1cccnc1	-7%	-6%	3%	?	56µM*	.
CCCNc1ncc2c(=O)[nH][nH]c(=O)c2n1	3%	-8%	-2%	20µM*	.	.
COc1cccc(C2NC(CCSC)(C(=O)O)C3C(=O)N(C(C)C)C(=O)C23)c1O (configuration not stated)	62%	-4%	21%	-18%	?	40µM*
O=C(N/N=C/C=C/c1ccco1)c1ccncc1	?	-3%	233%	79µM*	.	8%
COc1ccc(C(=O)c2ccc([N+](=O)[O-])cc2Cl)cc1	?	-10%	-4%	56µM*	.	?
O=c1oc2ccccc2n1CCn1c2ccccc2c2nc3ccccc3nc21	51%	-7%	44%	-19%	20µM*	0%
CC(c1ccccc1)n1cc(C(=O)NCCCn2ccnc2)nn1 (configuration not stated)	53%	-3%	-9%	-17%	-2%[59 µM]	5%
COCC(=O)N(C)c1nnc(-c2ccccn2)s1	36%	-27%	30%	-2%[11.4 µM]	2%[12.7 µM]	56µM*
Nc1cc(=O)[nH]c(=S)n1-c1ccccc1	10%	-16%	-15%	-19%	?	7%
CC(=O)c1ccc(N2CCN(CC(O)COC(c3ccccc3)c3ccccc3)CC2)cc1 (configuration not stated)	22µM*	-18%	?	10µM*	20µM*	18µM*
CN(C)c1ccc(CNC(=O)c2cc(S(=O)(=O)N3CCCC3)cn2C)cc1	-12%	2%	24%	?	.	?
